Laboratory results from PubChem BioAssay AID504850 (National Center for Advancing Translational Sciences (NCATS), 2011).
Among all 2,300 compounds or so, about 1,200 (52%) were called active. Another 34% or so got no clear call; they are omitted. So high a share suggests a set chosen from earlier hits. Some of the results follow. Unmarked numbers belong to inactive results. The call rests on the fitted dose curve; in most records, active means well fitted inhibition curve with a large enough effect; inconclusive means small, poorly fitted or top-dose-only effect, or effect the other way; inactive means no such curve, though single readings can be large or run the other way.

Assay: Confirmation screen for delayed death inhibitors of the malarial parasite plastid, 48 hour incubation; further: nearly all actives have a fitted effect of over 65% in size
Conditions: P. falciparum-infected erythrocytes, luciferase growth; series mostly up to 28.7 µM; activity change, negative = inhibition: at the top concentration
Summary of the method: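 Single-generation (48 h, 37 C) exposure of integrated firefly luciferase-reporter P. falciparum in red cells, 0.1% parasitemia at 2% hematocrit, Albumax-supplemented RPMI. Falling luciferase signal marks parasite growth inhibition.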
On the % scale 0 is the no-effect control and ±100 the full control effect; potency means the concentration at half of the fitted maximal effect.

| Structure (SMILES) | Potency | activity change, negative = inhibition [%] |
| --- | --- | --- |
| Cc1ccnc(NCc2cccc3ccccc23)c1 | 12.6 µM (active) | – |
| C=CCNC(=O)c1onc(CSc2ccc(C)c(C)c2)c1C(=O)O | – | -3.94 |
| COc1ccc(C(=O)CSc2nnc(C3CCCCC3)n2N)c(OC)c1 | 8.91 µM (active) | – |
| CCCn1c(CN2CCN(C(=O)OCC)CC2)nc2cc(NC(=O)C(C)C)ccc21 | 11.2 µM (active) | – |
| O=C(CSc1nc2c(sc3ccccc32)c(=O)n1-c1ccccc1)NCc1ccco1 | 11.2 µM (active) | – |
| CCCc1nnc(NC(=O)CCC(=O)N2CCN(Cc3ccc(Cl)cc3)CC2)s1 | 12.6 µM (active) | – |
| O=c1c(Cl)c(Cl)cnn1Cc1nnc(-c2ccc(Cl)cc2)o1 | 14.1 µM (active) | – |
| N#CC(C#N)=C1C=CC=CN1/C(=C\c1ccco1)C(=O)c1ccc(Cl)cc1 | 14.1 µM (active) | – |
| CCn1c(=O)c(CCC(=O)N2CCOCC2)c(C)c2c(C)nn(-c3ccccc3)c21 | 14.1 µM (active) | – |
| CCOc1ccc(S(=O)(=O)Nc2cc(S(=O)(=O)N(CC)CC)ccc2N2CCCC2)cc1 | 2.51 µM (active) | – |
| O=C(/C=C/c1ccncc1)c1ccc2c(c1)OCCO2 | 12.6 µM (active) | – |
| CC(C)C(=O)N1CCN(c2ccc(NC(=O)c3ccco3)cc2Cl)CC1 | 7.94 µM (active) | – |
| O=C(OCC(=O)N1CCN(c2ccccc2)CC1)c1cc(Cl)ccc1[N+](=O)[O-] | – | 3.6 |
| O=C(c1ccc([N+](=O)[O-])cc1)n1nc(-c2ccccc2)nc1NCc1ccc(F)cc1 | – | -27.9 |
| COc1ccc(CCNC(=O)C(=O)NCC2OCCN2S(=O)(=O)c2ccc3c(c2)OCCO3)cc1OC (centres undefined) | 11.2 µM (active) | – |
| Cc1ccc(-c2csc3ncn(CC#N)c(=O)c23)cc1C | – | -28.7 |
| COc1ccc(-n2c(C)cc(C(=O)COC(=O)Cc3n[nH]c(=O)c4ccccc34)c2C)cc1 | 5.62 µM (active) | – |
| CC[N+](CC)(CC)CCCCOc1ccc2c(c1)C(=O)c1cc(OCCCC[N+](CC)(CC)CC)ccc1-2 | 0.0398 µM (active) | – |
| O=C(CCC1CCCCC1)NCCN1C2=NC[C@H](Cc3ccccc3)N2C[C@H]1Cc1ccc(O)cc1 | 11.2 µM (active) | – |
| Cn1nnnc1Sc1ncnc2scc(-c3ccsc3)c12 | 4.47 µM (active) | – |
| CCOc1ccc2c(c1)C(c1ccccc1)=NNC(c1ccccc1)=N2 | 12.6 µM (active) | – |
| COc1ccc(CCNc2cc(C)nc3c(-c4ccc(Cl)cc4)c(C)nn23)cc1OC | 12.6 µM (active) | – |
| Cc1cccc(OCC(=O)NNc2c3ccccc3nc3ccccc23)c1 | 11.2 µM (active) | – |
| Cc1cc(=O)oc2c3c(cc(OCC(=O)Nc4cccnc4)c12)OC(C)(C)CC3 | 3.98 µM (active) | – |
| Cc1ccccc1NC1=NCC(c2ccc([N+](=O)[O-])cc2)S1 (centres undefined) | 11.2 µM (active) | – |

| Structure (SMILES) | Potency | activity change, negative = inhibition [%] |
| --- | --- | --- |
| Cc1ccc(-c2nn(-c3ccccc3)cc2CC(=S)N2CCOCC2)cc1 | 14.1 µM (active) | – |
| CC(Oc1cccc(Cl)c1)C(=O)Nc1cc(S(=O)(=O)N2CCOCC2)ccc1N1CCCCC1 (centres undefined) | 5.01 µM (active) | – |
| CCN(CC(=O)Nc1ccc(S(=O)(=O)N2CCOCC2)cc1)Cc1ccccc1 | 12.6 µM (active) | – |
| N#Cc1ccccc1S(=O)(=O)N1CCC(C(=O)NCc2ccccc2CN2CCCC2)CC1 | 12.6 µM (active) | – |
| Cc1ccc[n+](CC(=O)Nc2ccc(N(C)C)cc2)c1 | – | -11.7 |
| CC(C)(C)NC(=O)[C@H]1CN(Cc2cccnc2)CCN1C[C@@H](O)C[C@@H](Cc1ccccc1)C(=O)N[C@H]1c2ccccc2C[C@H]1O | 7.94 µM (active) | – |
| CCC1CCCCN1CCCNC(=O)CNC(=O)c1nn(-c2ccc(OC)c(Cl)c2)c(=O)c2ccccc12 (centres undefined) | 11.2 µM (active) | – |
| CC(NC(=O)Nc1ccc(Cl)cc1)c1ccc2c(c1)OCO2 (centres undefined) | – | -25.1 |
| CCOC(=O)c1c(S(=O)(=O)NCC(=O)N2CCN(c3ccccc3OC)CC2)c(C)n(C)c1C | 12.6 µM (active) | – |
| O=[N+]([O-])c1ccc(CNC2CCCc3ccccc32)cc1 (centres undefined) | – | -49.5 |
| Cc1ccc(Cn2c(C)nc3c(c2=O)c2nc4ccccc4nc2n3Cc2ccco2)cc1 | 7.08 µM (active) | – |
| COc1ccc2[nH]cc(C(=O)CCl)c2c1 | 12.6 µM (active) | – |
| COc1ccc(CCNS(=O)(=O)c2ccc(Br)s2)cc1 | – | -14.4 |
| Cc1sc(NC(=O)c2c(F)cccc2F)nc1-c1ccccc1 | – | -7.17 |
| CC(=O)Nc1ccc(OCc2cccc3ccccc23)cc1 | 12.6 µM (active) | – |
| Cc1oc2c(c1C(=O)N1CCOCC1)C(=O)c1ccccc1C2=O | 2 µM (active) | – |
| COc1cccc(-c2sc3ccc(OC)cc3c2-c2cc(F)cc(OC)c2)c1 | 11.2 µM (active) | – |
| Cc1ccc(-n2nc3c(=O)n(CCCC(=O)NCc4ccco4)nc(C)c3c2C)cc1 | 6.31 µM (active) | – |
| COc1ccc(C(=O)/C(=C\c2ccco2)N2C=CC=CC2=C(C#N)C#N)cc1 | 15.8 µM (active) | – |
| Cc1ccc(Nc2cc(C)c3ccc(O)cc3n2)cc1C | 0.224 µM (active) | – |
| CC(C)Oc1ccccc1-c1cc(C(=O)N/N=C/c2cccnc2)c2ccccc2n1 | 11.2 µM (active) | – |
| COc1ccccc1NC(=S)NCc1cccs1 | – | 8.42 |
| Brc1ccccc1-c1nnc(COc2ncnc3c2cnn3-c2ccccc2)o1 | – | -15.7 |
| Fc1ccc2cnc(-c3ccccc3)c(-c3ccc(C(F)(F)F)cc3)c2c1 | 15.8 µM (active) | – |
